Here are results for 13 compounds from PubChem BioAssay.

The nature of assay [1]: optical density shifts of acrAB sulA E. coli – strain DRC41, OD650, 48 h, E. coli filamentation inducer project, primary screen (AID 1152).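 Also: E. coli MC1000 strain DRC41 lacking acrAB efflux pump and sulA.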 The conditions noted are these: higher = more signal, called active from +8 up or from −8 down.
The nature of assay [2]: probe aLefty1 binding on compound microarray – biochemical, small-molecule microarray, 635/667 nm fluorescence, primary screen (AID 1153).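 Also: score merges spot fluorescence with signal-to-noise ratio from the scanned slide images.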 To be noted: higher = more signal.
Assay [3] in a line: plasmodial surface anion channel blockers, osmotic lysis – cell-based, P. falciparum Indochina, OD700, 1 h, primary screen (AID 1154). The conditions noted are these: P. falciparum Indochina infected RBC osmotic lysis, higher = more signal, called active from +8 up or from −8 down.
Assay [4] can be described thus: plasmodial surface anion channel blockers, osmotic lysis – cell-based, P. falciparum Indochina, OD700, 2 h, primary screen (AID 1155).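 Also: lysis reports solute entry through the parasite surface anion channel PSAC.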 The conditions noted are these: P. falciparum Indochina infected erythrocytes, higher = more signal, called active from +8 up or from −8 down.
The nature of assay [5]: changes in parasitized red cell lysis, either direction – P. falciparum Indochina, OD700, 3 h, PSAC antagonist project, primary screen (AID 1156). To be noted: P. falciparum-infected erythrocytes, osmotic lysis, higher = more signal, called active from +8 up or from −8 down.
Assay [6] is described as follows: plasmodial surface anion channel blockers, osmotic lysis – cell-based, P. falciparum Indochina, OD700, 18 h, primary screen (AID 1157). The conditions noted are these: P. falciparum Indochina infected erythrocytes, osmotic lysis OD700, 18 h; higher = more signal, called active from +8 up or from −8 down.
Assay [7] can be described thus: S6 kinase pathway phospho-S6 level changes – cell-based, A549, cytoblot, luminescence, serum-stimulated, primary screen (AID 1158).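 Also: serum-stimulated A549 lung adenocarcinoma cells; signal is phosphorylated S6 detected by cytoblot immunostaining with HRP secondary.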 The conditions noted are these: 5 h, higher = more signal.
Assay [8] deals with NADPH oxidase 2 (Homo sapiens) (UniProt P04839). Kind of assay: compounds shifting NOX2 Amplex Red fluorescence – cell-based, HEK293-NOX2, PMA-stimulated, NOX inhibitor project, primary screen (AID 1159). Also: test concentration not given here. To be noted: 45 min, higher = more signal, called active from +8 up or from −8 down.
Sequence of NADPH oxidase 2 (Homo sapiens) (P04839 whole entry, looked up): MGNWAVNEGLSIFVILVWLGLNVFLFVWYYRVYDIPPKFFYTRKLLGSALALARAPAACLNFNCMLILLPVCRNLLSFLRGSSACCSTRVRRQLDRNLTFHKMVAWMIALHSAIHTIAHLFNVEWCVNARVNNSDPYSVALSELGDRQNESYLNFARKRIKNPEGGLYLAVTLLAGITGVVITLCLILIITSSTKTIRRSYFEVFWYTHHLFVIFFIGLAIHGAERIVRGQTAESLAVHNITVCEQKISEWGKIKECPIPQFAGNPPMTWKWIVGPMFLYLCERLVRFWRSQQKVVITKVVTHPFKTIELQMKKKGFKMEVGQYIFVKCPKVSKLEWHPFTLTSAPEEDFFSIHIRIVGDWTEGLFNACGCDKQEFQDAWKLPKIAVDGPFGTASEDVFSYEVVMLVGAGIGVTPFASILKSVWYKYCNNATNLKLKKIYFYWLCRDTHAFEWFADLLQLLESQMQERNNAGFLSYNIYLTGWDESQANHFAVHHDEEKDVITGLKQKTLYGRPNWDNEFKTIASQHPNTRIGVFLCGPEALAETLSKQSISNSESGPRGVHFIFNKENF
For assay [9], the target named is NADPH oxidase 4 (Homo sapiens) (UniProt Q9NPH5). As to the kind of experiment: compounds shifting NOX4 Amplex Red fluorescence – cell-based, HEK293-NOX4, tetracycline-induced, NOX inhibitor project, primary screen (AID 1160). To be noted: HEK293-NOX4, Amplex Red H2O2 fluorescence, 45 min; higher = more signal, called active from +8 up or from −8 down.
Sequence of NADPH oxidase 4 (Homo sapiens) (Q9NPH5 whole entry, looked up): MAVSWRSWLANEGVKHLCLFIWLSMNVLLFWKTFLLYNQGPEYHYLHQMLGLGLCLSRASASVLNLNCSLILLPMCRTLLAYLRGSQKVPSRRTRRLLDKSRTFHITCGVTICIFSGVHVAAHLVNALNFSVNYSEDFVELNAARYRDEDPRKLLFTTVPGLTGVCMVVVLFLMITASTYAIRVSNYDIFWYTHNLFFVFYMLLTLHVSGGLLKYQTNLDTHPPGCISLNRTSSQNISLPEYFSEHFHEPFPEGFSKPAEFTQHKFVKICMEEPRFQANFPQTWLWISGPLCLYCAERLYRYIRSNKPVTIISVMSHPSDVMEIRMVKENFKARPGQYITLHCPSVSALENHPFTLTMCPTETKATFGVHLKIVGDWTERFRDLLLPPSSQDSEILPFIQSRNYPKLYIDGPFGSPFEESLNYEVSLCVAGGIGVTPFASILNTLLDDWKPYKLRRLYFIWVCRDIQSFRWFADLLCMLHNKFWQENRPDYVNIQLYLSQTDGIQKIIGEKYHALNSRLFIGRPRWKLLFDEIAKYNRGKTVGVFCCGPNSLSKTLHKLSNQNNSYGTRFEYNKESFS
In assay [10] the target is NADPH oxidase 5 (Homo sapiens) (UniProt Q96PH1). As to the kind of experiment: compounds shifting NOX5 Amplex Red fluorescence – cell-based, HEK293-NOX5, NOX inhibitor project, primary screen (AID 1161). The conditions noted are these: HEK293-NOX5, ionomycin, 45 min, higher = more signal.
Sequence of NADPH oxidase 5 (Homo sapiens) (Q96PH1 whole entry, looked up): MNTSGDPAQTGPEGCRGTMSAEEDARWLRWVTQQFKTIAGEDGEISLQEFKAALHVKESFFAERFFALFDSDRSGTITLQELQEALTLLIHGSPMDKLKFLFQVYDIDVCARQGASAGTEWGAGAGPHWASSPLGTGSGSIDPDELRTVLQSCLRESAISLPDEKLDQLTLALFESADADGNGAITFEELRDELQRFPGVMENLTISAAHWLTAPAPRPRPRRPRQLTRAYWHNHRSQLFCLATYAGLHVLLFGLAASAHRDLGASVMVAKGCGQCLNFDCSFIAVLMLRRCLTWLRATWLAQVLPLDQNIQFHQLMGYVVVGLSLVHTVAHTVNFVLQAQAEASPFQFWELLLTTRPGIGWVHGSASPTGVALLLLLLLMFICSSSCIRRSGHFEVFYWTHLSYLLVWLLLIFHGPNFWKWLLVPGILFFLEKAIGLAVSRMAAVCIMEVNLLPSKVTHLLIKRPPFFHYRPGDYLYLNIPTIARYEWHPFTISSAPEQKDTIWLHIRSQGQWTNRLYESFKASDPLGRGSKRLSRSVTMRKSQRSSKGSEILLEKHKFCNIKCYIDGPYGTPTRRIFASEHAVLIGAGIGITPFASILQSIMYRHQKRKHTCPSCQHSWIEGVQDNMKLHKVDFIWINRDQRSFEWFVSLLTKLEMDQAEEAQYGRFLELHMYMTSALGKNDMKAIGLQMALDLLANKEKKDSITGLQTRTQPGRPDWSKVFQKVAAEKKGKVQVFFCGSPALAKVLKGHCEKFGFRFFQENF

Activity calls are given as the source filed them.

Regarding `CC1(C)C(=O)C(c2ccccc2)=C2CN3C(=O)N(CCc4ccccc4)C(=O)C3(Cc3ccccc3)C=C21` (stereo not given), the z-score is -1.23 (inactive) in assay [1]; 2.06 (inactive) in [3]; 0.541 (inactive) in assay [4]; 0.483 (inactive) in [5]; 0.861 (inactive) in assay [6]; -0.196 in [7]. In addition, the values for the z-score in assay [8], in assay [9] and in [10] were -0.147 (inactive), 0.405 (inactive) and -1.62, respectively. In [2], this compound yielded a composite z-score of 0.647.

Regarding `C=CCNC(=O)[C@@H]1[C@H]2C(=O)O[C@H](c3ccccc3)[C@H](c3ccccc3)N2[C@H](c2ccccc2OCCO)[C@@]12C(=O)N(C(=O)OCCOC)c1ccc(C#CCC(C(=O)OC)C(=O)OC)cc12`, the z-score in [1] is 0.0535 (inactive); in assay [3], 1.78 (inactive); in [4], 0.931 (inactive); in assay [5], 0.222 (inactive); in assay [6], 0.506 (inactive); in assay [7] it was 0.273. The z-score in [8] was 0.793 (inactive); in assay [9] it was 0.966 (inactive); in assay [10], 1.07. The composite z-score in assay [2] stood at 1.51.

Regarding `C=CC[C@]1(C(=O)NCCN2CCOCC2)N=C(c2ccc(OCCCO)cc2)O[C@H]1c1ccccc1N=[N+]=[N-]`, the z-score in assay [1] is 1.39 (inactive); in [3], 30.7 (active); in assay [4], 28.6 (active); in assay [5] it was 2.5 (inactive); in assay [6], 5.98 (inactive); in assay [7], -0.106. In addition, the z-score in [8] is -0.798 (inactive); in [9], 1.5 (inactive); in assay [10] it was 0.108. In assay [2], this compound gave a composite z-score of 0.14.

As for `O=C1NC(=O)C2C1C=CC(C(O)c1cccs1)N2Nc1ccccn1` (stereo not given), the z-score is 0.218 (inactive) in [1]; 0.624 (inactive) in assay [3]; 0.253 (inactive) in assay [4]; -0.285 (inactive) in [5]; 0.853 (inactive) in [6]; -0.726 in [7]. Besides, the figures for the z-score in [8], in assay [9] and in assay [10] were 0.659 (inactive), -1.32 (inactive) and -0.795, respectively. Besides, the composite z-score in assay [2] was -0.0035.

For `C=C[C@H](C)[C@H](OC(=O)Nc1ccc(OC)cc1)c1ccc(O)c2ccccc12`, the z-score was -0.222 (inactive) in [1]; 1.71 (inactive) in assay [3]; 0.435 (inactive) in [4]; -0.554 (inactive) in [5]; -0.187 (inactive) in [6]; 0.486 in assay [7]. For the same compound, the z-score was -5.39 (inactive) in assay [8], -1.77 (inactive) in [9] and -0.256 in assay [10]. In assay [2], this compound gave a composite z-score of 0.0313.

For `NC(=O)[C@]1(Cc2ccccc2)N=C(c2ccc(OCCCO)cc2)O[C@@H]1c1ccccc1`, the z-score in assay [1] is -0.465 (inactive); in assay [3] it was 26.5 (active); in assay [4], 15.6 (active); in assay [5], 0.531 (inactive); in assay [6], 2.19 (inactive); in assay [7], -0.0349. The z-score in assay [8] is -0.273 (inactive); in assay [9], -0.228 (inactive); in [10], 0.575. This compound yielded a composite z-score in assay [2] of 0.351.

In the case of `COCCCNC(=O)[C@]1(Cc2ccccc2N=[N+]=[N-])N=C(c2ccc(OCCCO)cc2)O[C@@H]1c1ccccc1CN=[N+]=[N-]`, the z-score in assay [1] is 0.871 (inactive); in assay [3] it was 28.1 (active); in [4] it was 21.2 (active); in assay [5] it was 3.17 (inactive); in assay [6] it was 2.71 (inactive); in [7], 1.97. Moreover, the z-score in [8] is -0.888 (inactive); in assay [9], 0.4 (inactive); in assay [10], -0.209. Further, in assay [2], the composite z-score was determined as 0.766.

For `COc1ccc([Si](C)(C)[C@@H]2[C@@H](CCn3cc([C@H](O)c4ccccc4)nn3)O[C@]3(C(=O)N(C)c4ccccc43)[C@H]2C)cc1`, the z-score was -0.702 (inactive) in assay [1]; 4.2 (inactive) in assay [3]; 0.579 (inactive) in assay [4]; 1.51 (inactive) in [5]; 0.325 (inactive) in assay [6]; 0.416 in assay [7]. Further, the z-score in assay [8] was 1.62 (inactive); in [9] it was 0.689 (inactive); in assay [10] it was -1.55. This compound also registered a composite z-score in assay [2] of -0.101.

Take `CN1C(=O)C2C=CC(C(O)c3ccccc3)N(NC(=O)OC(C)(C)C)C2C1=O` (stereo not given): the z-score in [1] was -1.18 (inactive); in [3], -0.0278 (inactive); in assay [4] it was 0.519 (inactive); in [5], 0.303 (inactive); in [6], 1.25 (inactive); in assay [7], -1.04. In addition, the z-score in assay [8] is -1.08 (inactive); in assay [9], -0.302 (inactive); in assay [10], -1.87. In assay [2], this compound yielded a composite z-score of 0.199.

As for `O=C(NCCN1CCOCC1)[C@@H]1c2ccccc2C(=O)N(Cc2cc(F)cc(C(F)(F)F)c2)[C@H]1c1ccc(CO)cc1`, the z-score in [1] is -0.61 (inactive); in assay [3], 3.37 (inactive); in assay [4], 0.298 (inactive); in assay [5], 0.884 (inactive); in assay [6] it was 0.0839 (inactive); in assay [7] it was -0.287. Further, the z-score was 1.44 (inactive) in assay [8], 1.12 (inactive) in assay [9] and 2 in assay [10]. This compound also gave a composite z-score in assay [2] of -0.0492.

In the case of `C=C(CCCC)/C(=C/C[C@@H](OC(=O)c1ccncc1)c1ccc(CO)o1)c1cc(C(=O)OC)ccc1OC`, the z-score in assay [1] is 0.722 (inactive); in [3], 8.99 (active); in assay [4] it was 1.07 (inactive); in assay [5], 2.84 (inactive); in assay [6], 0.454 (inactive); in [7], 0.739. Also, the z-score was -0.268 (inactive) in assay [8], -1.08 (inactive) in assay [9] and -1.52 in [10]. In addition, the composite z-score in [2] amounted to 0.0263.

As to `O=C1O[C@H](c2ccccc2)[C@H](c2ccccc2)N2[C@H]1[C@@H](C(=O)Nc1nc3ccccc3s1)[C@]1(C(=O)Nc3ccc(C#CC4=CCCCC4)cc31)[C@H]2c1ccc(OCCO)cc1`, the z-score is -0.199 (inactive) in assay [1]; 2.54 (inactive) in [3]; 1.62 (inactive) in assay [4]; 1.44 (inactive) in assay [5]; 1.2 (inactive) in [6]; -0.686 in assay [7]. The z-score was 1.92 (inactive) in assay [8], 0.266 (inactive) in assay [9] and 0.0146 in assay [10]. In [2], this compound displayed a composite z-score of 0.46.

For the compound `CN(C)CCCCCCNC(=O)[C@@H]1C[C@@H]2C(=O)NCC(=O)N2[C@@H]1c1cccc(OCCO)c1`, the z-score in assay [1] is 0.492 (inactive); in [3] it was 2.11 (inactive); in [4], 0.109 (inactive); in assay [5], 2.28 (inactive); in assay [6], 0.253 (inactive); in assay [7], 0.0964. Moreover, the z-score in [8] is 0.438 (inactive); in [9], 0.611 (inactive); in assay [10], 0.6. This compound yielded a composite z-score in [2] of 0.169.
